High-throughput results as filed in PubChem BioAssay.
KDM5B inhibitor: KDM5B demethylase inhibition. Potency, µM (titrated, usually from 57.7 µM), actives largely listed as inhibitors. 220,000 tested, 2.6% active. AID 1347165. KDM5B demethylase, FDH-coupled NADH fluorescence (FDH is formaldehyde dehydrogenase). Q9UGL1; active = well fitted inhibition curve with a large enough effect; note: nearly all actives have a fitted effect of over 70% in size
Target sequence (Q9UGL1 whole entry, looked up): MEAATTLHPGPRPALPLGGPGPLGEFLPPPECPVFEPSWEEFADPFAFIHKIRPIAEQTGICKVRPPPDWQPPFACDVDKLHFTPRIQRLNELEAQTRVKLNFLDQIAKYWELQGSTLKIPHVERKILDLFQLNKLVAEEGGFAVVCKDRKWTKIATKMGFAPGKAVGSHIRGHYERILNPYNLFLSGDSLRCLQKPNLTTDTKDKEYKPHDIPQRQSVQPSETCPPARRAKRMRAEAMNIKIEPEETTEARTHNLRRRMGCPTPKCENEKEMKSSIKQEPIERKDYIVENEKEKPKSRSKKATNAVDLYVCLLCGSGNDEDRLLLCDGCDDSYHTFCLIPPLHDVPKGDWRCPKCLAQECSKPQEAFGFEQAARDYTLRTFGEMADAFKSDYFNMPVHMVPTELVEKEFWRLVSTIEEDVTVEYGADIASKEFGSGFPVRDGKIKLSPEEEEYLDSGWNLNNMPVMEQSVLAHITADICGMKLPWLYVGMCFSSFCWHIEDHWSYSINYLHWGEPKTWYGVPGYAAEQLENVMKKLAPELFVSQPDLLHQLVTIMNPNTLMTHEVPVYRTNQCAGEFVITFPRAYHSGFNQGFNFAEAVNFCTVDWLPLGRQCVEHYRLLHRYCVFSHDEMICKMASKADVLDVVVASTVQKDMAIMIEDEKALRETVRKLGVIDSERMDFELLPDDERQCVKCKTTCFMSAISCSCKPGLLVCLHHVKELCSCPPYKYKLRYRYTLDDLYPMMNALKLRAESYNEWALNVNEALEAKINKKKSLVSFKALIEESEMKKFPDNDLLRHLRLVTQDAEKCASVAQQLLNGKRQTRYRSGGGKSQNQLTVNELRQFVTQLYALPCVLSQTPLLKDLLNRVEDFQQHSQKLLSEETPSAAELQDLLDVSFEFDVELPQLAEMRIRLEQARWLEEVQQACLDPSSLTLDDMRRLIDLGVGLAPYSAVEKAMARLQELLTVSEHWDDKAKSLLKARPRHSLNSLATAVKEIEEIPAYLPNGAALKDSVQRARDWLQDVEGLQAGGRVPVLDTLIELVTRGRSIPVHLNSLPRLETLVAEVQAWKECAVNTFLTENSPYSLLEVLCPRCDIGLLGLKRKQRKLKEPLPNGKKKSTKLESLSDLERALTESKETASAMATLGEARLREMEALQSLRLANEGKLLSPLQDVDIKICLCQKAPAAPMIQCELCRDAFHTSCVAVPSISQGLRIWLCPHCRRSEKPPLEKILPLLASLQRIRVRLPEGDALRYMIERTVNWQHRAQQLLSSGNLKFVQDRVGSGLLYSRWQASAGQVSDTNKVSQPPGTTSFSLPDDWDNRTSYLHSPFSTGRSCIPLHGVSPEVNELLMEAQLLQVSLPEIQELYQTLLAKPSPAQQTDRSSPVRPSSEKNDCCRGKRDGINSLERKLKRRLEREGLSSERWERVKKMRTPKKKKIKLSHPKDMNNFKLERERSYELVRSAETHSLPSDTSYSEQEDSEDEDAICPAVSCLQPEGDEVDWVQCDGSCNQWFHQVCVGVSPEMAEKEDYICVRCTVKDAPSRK
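Inhibition is measured as reduced NADH fluorescence generation from FDH coupling to formaldehyde release. Truncated KDM5BΔAP at 200 nM final acts on H3K4me3 peptide (12.5 µM in substrate mix) in pH 7.5 HEPES buffer with Tween-20, 30 min, room temperature.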
Large screens that a line does not name were inactive. This excerpt belongs to a sample that is enriched for hits.

Cc1sc(N)c(C#N)c1-c1ccccc1	none
CN1CC2(CCN(C(=O)c3ccc4ccccc4n3)CC2)CC1C(=O)N1CCOCC1 (stereo unspecified)	none
O=C(CC1(O)C(=O)N(C/C=C/c2ccccc2)c2ccccc21)c1ccccc1 (stereo unspecified)	none
COc1cc(/C=C(/C#N)C(=O)O)ccc1OC(=O)c1cccs1	none
O=C(CN1CC2CC(C1)[C@H]1CCCC(=O)N1C2)NCCCN1CCOCC1 (stereo partly specified)	none
Cc1nnc(-c2cc(-c3ccsc3)ccn2)n1C(C)C	none
Cn1c(=O)ccn(CC(=O)Nc2nccs2)c1=O	none
O=C(COc1ccccc1)N1CCC(n2cc(-c3nc(-c4ccccc4)no3)nn2)CC1	none
CCOc1cc(=O)n2c(c1C(=O)NCCOC)CCCCC2	none
Cc1ccc(C(=O)N2CCCC3(C2)Nc2cccnc2NC3=NC2CCCC2)cc1F (stereo unspecified)	KDM5B inhibitor 28.2µM
Cc1ccccc1NC(=O)CCn1ccn2nc3c(c2c1=O)CCCC3	none
O=C(CC[C@@H]1CNC(=O)[C@@H]2C[C@H](NCc3cccc(Cl)c3)CN12)NCc1ccc(F)cc1	none
Cc1ccc(C(C)NC(=O)Cn2cnc(C#N)n2)cc1C (stereo unspecified)	none
COc1ccc(NS(=O)(=O)c2ccc(C)c(C(=O)NCc3cccnc3)c2)cc1	none
Cc1cccc(NCC(=O)NC(=O)NCc2ccccc2)c1C(N)=O	none
C#CCNC(=O)c1ccc(-n2ccc(C(F)(F)F)n2)cc1	none
Cc1ccc(C)c(Nc2cc(C(=O)NCc3cccnc3)c3ccccc3n2)c1	none
CCCc1cc(C(=O)N[C@H]2COC[C@H]2Cc2cc(C)no2)cs1	none
Cc1nc(CCNC(=O)CCc2ccccc2)no1	none
CC(=O)c1cccc(NC(=O)Cc2nn(C)c(=O)c3ccccc23)c1	none
O=C(c1ccc(-c2ccc(N3CCCCC3)nc2)cc1)N1CCCC1	KDM5B inhibitor 28.2µM
O=c1cc(CN2CCN(c3ncccn3)CC2)nc2sc(C3CCCCC3)nn12	none
Cn1c(=O)c2[nH]c(N3CCC(C(=O)O)CC3)nc2n(C)c1=O	none
O=C(CCc1cc2ccccc2[nH]c1=O)N1CCN(C(=O)c2ccco2)CC1	none
Clc1cnccc1CN1CCNc2cnc(Oc3ccccc3)cc2C1	none
O=C(N[C@H]1CCN2C(=O)N(c3cccc(C(F)(F)F)c3)C(=O)[C@@H]2C1)c1ccncc1	none
COCCOC1CCN(C(=O)Cc2ccccc2)CC1	none
COCC1CCN(C(=O)C2CCC(=O)N(C3CCCCCC3)C2)CC1 (stereo unspecified)	none
C=CCOC(=O)C1=C(C)N=C2SC=C(CC(=O)N3CCCC3)N2C1c1cc(OC)cc(OC)c1 (stereo unspecified)	none
COc1ccc(C2(C(=O)NC3CCCN(c4ncccn4)C3)CC2)cc1 (stereo unspecified)	KDM5B inhibitor 22µM
COC(=O)c1ccccc1OS(=O)(=O)c1ccc2c(c1)CCC2	none
CC(C)CNC(=O)C(=O)NCCc1c[nH]c2ccccc12	none
Cc1noc(-c2ccc3c(c2)OCO3)c1C(=O)NCc1cccc(Cl)c1	KDM5B inhibitor 32µM
c1cncc(Nc2cc3c(cn2)CN(Cc2ccc4[nH]ccc4c2)CCN3)c1	none
COc1ccc(C(=O)CCC(=O)OCC(=O)c2ccc(Cl)c(Cl)c2)cc1	none
COc1ccc(-c2noc(CSc3nnc(-c4ccco4)n3C3CCCCC3)n2)c(OC)c1	none
Cc1ccc(-n2nc(C)c([C@@H]3C=C[C@@H](NC(=O)NC(C)C)C3)c2C)cc1Cl	none
COc1ccc(-c2cn(C)c(=O)n3cc(CN4CC[S+](=O)([O-])CC4)nc23)cn1	none
COC(=O)CNC(=O)c1cc(-c2ccccc2OC)nc2c1cnn2C	none
CC(C)N1C(=O)CO[C@H]2CCN(Cc3ccccn3)CC[C@@H]21	KDM5B inhibitor 35µM
COc1ccc(Cn2c(C3CCN(C(=O)c4ccc(C)cc4C)CC3)n[nH]c2=O)cc1	none
O=C(c1n[nH]c2c1CCCC2)N1CCCC2(C1)Nc1cccnc1NC2=NC1CCCC1 (stereo unspecified)	KDM5B inhibitor 25.1µM
O=C(CCc1ccc2c(c1)OCO2)N[C@H](c1cccs1)C1CC(O)C1 (stereo partly specified)	none
CC(Oc1ccc(C(C)C)cc1)C(=O)Nc1ccc(-n2cnnn2)cc1 (stereo unspecified)	none
CCCCOC(=O)c1ccc(Nc2nc3ccccc3nc2NS(=O)(=O)c2ccccc2)cc1	none
O=C(O)c1ccc(F)c(S(=O)(=O)N2CCCCC2)c1	none
COc1ccc([C@H]2C[C@@H](O)[C@@H](O)[C@@H]2NCc2ccc(OC)nc2)cc1	none
COC(=O)c1cc(NC(=O)c2ccc(OC(F)F)c(OC)c2)c(F)cc1F	none
Cc1ccccc1-c1nc(N2CCOCC2)cc2c1CN(Cc1ccccc1)C2=O	KDM5B inhibitor 32µM
CN1CCOc2c(C(=O)NCc3cccnc3)cc(-c3ccccc3O)cc21	KDM5B inhibitor 32µM
O=C(Cc1c[nH]c2ccccc12)N[C@H](Cc1ccccn1)C1CC(O)C1 (stereo partly specified)	none
COc1ccc(C(C)NC(=O)c2cc3c(N4CCCC4)nc(C)cn3n2)cc1OC (stereo unspecified)	none
O=C(CC[C@@H]1CNC(=O)[C@@H]2C[C@H](NS(=O)(=O)c3ccc(F)cc3)CN12)NCc1ccccc1	none
COc1ccccc1-c1cnc2n[nH]c(-c3ccccc3)c2n1	KDM5B inhibitor 35µM
Cc1nc(C)c(C(=O)N2CC(Oc3cccc(-c4nc(-c5ccccc5)no4)c3)C2)s1	none
Fc1ccc(CNCCCn2ccnc2)cc1	none
CCNc1ncc(C(=O)N[C@H](C2CCNCC2)C2CC(O)C2)cn1 (stereo partly specified)	KDM5B inhibitor 28µM
CCCNC(=O)Cn1ccn2nc3c(c2c1=O)CCCC3	none
COc1cc(C(=O)NC2CCCCC2)ccc1C	none
Cc1cc(C)n(CC(=O)N[C@@H]2CN(Cc3ccccc3)C[C@H]2CN(C)C)c(=O)n1	KDM5B inhibitor 8.9µM
Cn1c(=O)c2c(ncn2Cc2nc(-c3cccc(Cl)c3)no2)n(C)c1=O	none
CS(=O)(=O)N1CCC(OC2CCN(C(=O)Nc3cc(F)ccc3F)CC2)CC1	none
O=C(c1ccc(Br)s1)N(Cc1cccc(Br)c1)C1CC1	none
CC(C)(C)NC(=O)CSc1ncc(-c2cccc(Br)c2)o1	none
CCCc1ccc(-c2nc(C3CCOC3)no2)cc1 (stereo unspecified)	none
COc1cc(C(C)=O)ccc1OCc1ccc(F)cc1Cl	none
Cn1cc(-c2ccc(F)c(Cl)c2)c2nc(CN3CC[S+](=O)([O-])CC3)cn2c1=O	none
CCN(CC)C(=O)CC1COc2ccc(C(=O)NCCOC)cc2N1C (stereo unspecified)	KDM5B inhibitor 28µM
CC(C)n1cnnc1-c1nn(C)c2c1CN(C(=O)c1n[nH]c3ccccc13)CC2	none
C[S+](=O)([O-])CCn1ncc2cc(OCC3CCN(c4ncccn4)CC3)ccc21	KDM5B inhibitor 35µM
COC(=O)CO[C@@H]1CO[C@H]2[C@@H]1OC[C@@H]2NC(=S)Nc1cc(C)cc(C)c1	KDM5B inhibitor 28µM
CCCc1nc(N2CCN(CC(=O)N3CCCC3)CC2)c(C#N)c2c1CCC2	none
COc1ccc(OC)c(NC(=O)C2CCCN(c3ccc4nncn4n3)C2)c1 (stereo unspecified)	none
O=C(NC[C@H]1O[C@@H](CC(=O)N2CCc3ccccc32)[C@H](O)[C@@H]1O)Nc1cccc(F)c1	none
c1csc(-c2nc3nccc(-c4ccncc4)n3n2)c1	KDM5B inhibitor 28.2µM
CCOc1ccc(-c2nc(C3CC(=O)N(c4ccc(OC)cc4)C3)no2)cc1 (stereo unspecified)	none
Cc1ccc(-c2nc(-c3nc(-c4cccs4)cs3)sc2C)cc1C	none
